Molecules are shown by their SMILES. Records with an inconclusive call do not appear. Where a call stands in place of a potency, no number is given. Active and inactive are the calls of the source. Calls follow the shape of the dose curve; as a rule, active = well fitted cell-killing curve with a large enough effect; inconclusive = small, poorly fitted or top-dose-only effect; inactive = flat fitted curve, though single readings scatter.

The test is described as follows: Cell Viability - H-4-II-E (AID 543). Also: nearly all actives have a fitted effect of over 35% in size. To be noted: H-4-II-E rat hepatoma viability; series mostly up to 92.2 µM. From the text:
NIH Chemical Genomics Center [NCGC]
NIH Molecular Libraries Screening Centers Network [MLSCN]
National Institutes of Environmental Health Sciences [NIEHS]
National Toxicology Program [NTP]
We have developed a 1536-well cell-based assay for quantitative high throughput screening (qHTS) against a number of cell lines to determine in vitro cytotoxicity of small molecules. This particular assay uses the H-4-II-E cell line which is derived from rat hepatoma.
NCGC Assay Protocol Summary:
The CellTiter-Glo luminescent cell viability assay (Promega) is a homogeneous method to measure the number of viable cells in culture. The end point readout of this assay is based on quantitation of intracellular ATP, an indicator of metabolic activity, using the luciferase reaction. Luciferase catalyzes the oxidation of beetle Luciferin to oxyluciferin and light in the presence of ATP. The luminescent signal is proportional to amount of ATP present.
Using the CellTiter-Glo luminescent cell viability assay, the amount of cellular ATP was measured in the H-4-II-E cell line with complete culture medium following compound treatment for 40 hours. The assay was performed in opaque white Kalypsys 1536-well plates. In the screen, tamoxifen and doxorubicin were used as positive controls. Library compounds were measured for their ability to cause acute toxicity in the cell line, as reflected by a decrease in intracellular ATP levels, in a concentration-dependent manner. […] AC50 values were determined from concentration-response data modeled with the standard Hill equation.
qHTS protocol fo CellTiter Glo H-4-II-E cellular assay
[Step] [Parameter] [Value] [Description]
1. Reagent; 5 uL; 1500 H-4-II-E cells/well
2. Time; 5 hr; 37 °C incubation
4. Controls; 23 nL; Tamoxifen 0.34 uM to 100 uM & Doxorubicin 0.02 nM to 100 uM
5. Time; 40 hr; 37 °C incubation
6. Reagent; 5 uL; CellTiter Glo reagent
7. Time; 20 min; Room Temperature
8. Detection; Luminescence; Viewlux plate reader
Keywords: cell viability, cytotoxicity, H-4-II-E cell line, luminescence, NTPHTS, NTPHTS_NCGC, NIEHS, EPA, DSSTox, MLSMR, MLSCN, NIH Roadmap, qHTS, NCGC
For the compound `CCCCC(CC)COCC1CO1` (stereo not given), the Potency result is “inactive”.

Consider `Cc1ccc(CO)cc1`, for which the Potency result was “inactive”. Next, `CC1CCCO1` (stereo not given): “inactive”; `O=Nc1ccc(NO)cc1`: “inactive”; `NS(=O)(=O)O`: “inactive”. Take `Nc1ccccc1[N+](=O)[O-]`: the Potency result is “inactive”. Next, `CCCCCCO`: “inactive”; `C1COC1`: “inactive”; `C/C=C1\CC2C=CC1C2` (stereo not given): “inactive”.

On to `CC(N)CN` (stereo not given), for which the Potency result was “inactive”. As for `O=[N+]([O-])c1ccc(NCCO)c(OCCO)c1`, the entry is “inactive”; as for `c1ccc2[nH]cnc2c1`, “inactive”; as for `Clc1cc(Cl)cc(Cl)c1`, “inactive”. Next, `CCCCCCCCC`: “inactive”. As for `Cc1cc(C)cc(N)c1`, the entry is “inactive”; as for `c1ccc(Oc2ccccc2)cc1`, “inactive”.

Consider `Nc1nc2ccccc2[nH]1`, for which the Potency result is “inactive”. Next, `CC(=O)C1(C)CC2=C(CCCC2(C)C)CC1C` (stereo not given): “inactive”; `CC(=O)OCc1ccco1`: “inactive”. As for `C=CCn1c(=O)n(CC=C)c(=O)n(CC=C)c1=O`, the entry is “inactive”. In the case of `Cc1ccc2oc(=O)ccc2c1`, the Potency entry is “inactive”. As for `N#Cc1ccccc1`, the entry is “inactive”; as for `CC(C)c1ccccc1`, “inactive”. As for `Cc1nc2ccc(Cl)cc2[nH]1`, the entry is “inactive”. `BrC(Br)C(Br)Br`: the Potency entry is “inactive”. Next, `FB(F)F`: “inactive”; `Cc1cccc(C(=O)O)c1[N+](=O)[O-]`: “inactive”.

Take `CO[Si](CCCNCCC[Si](OC)(OC)OC)(OC)OC`: the Potency entry was “inactive”. As for `CCOCC(=O)O`, the entry is “inactive”; as for `[O-]/[N+](=N\O)c1ccccc1`, “inactive”. For `CC(=O)OCCC(C)C`, the Potency result is “inactive”. Next, `O=C(O)CN(CC(=O)O)CC(=O)O`: “inactive”. As for `NC=O`, the entry is “inactive”; as for `c1ccc2c(c1)Oc1ccccc1S2`, “inactive”. As for `CNc1ccccc1`, the entry is “inactive”. For `O=C1NC(=O)c2cc([N+](=O)[O-])ccc21`, the Potency result was “inactive”.

`Cc1cccc(C)c1O`: the Potency result was “inactive”. Next, `C=CC(=O)NC(C)C`: “inactive”; `O=Cc1ccc(C(=O)O)cc1`: “inactive”; `CSCCC=O`: “inactive”.

These data come from PubChem BioAssay (NCATS).
